From PubChem BioAssay (Tox21)
Inconclusive results are not listed. Calls of active or inactive are those of the source. Unless noted, calls come from the whole dose curve; as a rule, active = well fitted curve in the direction sought with a large enough effect in the repeat runs; inconclusive = weak or mixed curves; inactive = no such curve, though single readings can be large; an effect the other way counts as inactive or inconclusive.

Key:
[1] = qHTS RealTime-Glo MT Cell Viability Assay in HEK293 cells - 0 hour (AID 1224880); note: top concentration of the series differs between compounds; nearly all actives have a fitted effect of over 45% in size
Procedure, shortened: (§1)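 Tox21 screen in HEK293 using RealTime-Glo MT chemistry, with cells and reagent co-dispensed. Luminescence proportional to viable cell number was captured at intervals during 40 h compound exposure at 37 C.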

[2] = A CellTox Green Cytotoxicity Assay to monitor cytotoxicity in HEK293 cells - 32 hour (AID 1224881); note: nearly all actives have a fitted effect of over 40% in size
Procedure, shortened: (§2)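 Seeding of HEK293 cells together with cytotoxicity dye preceded a 5 h incubation at 37 C/5% CO2. Test compounds in DMSO were then added and fluorescence monitored across 40 h.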

[3] = A CellTox Green Cytotoxicity Assay to monitor cytotoxicity in HepG2 cells - 0 hour (AID 1224882); note: nearly all actives have a fitted effect of over 35% in size
Procedure, shortened: (§3)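 Nonlytic assay: viable cells exclude the dye, so fluorescence scales with cell death. HepG2 at 600 cells/well, compounds added after 5 h, signal read across 40 h.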

[4] = A CellTox Green Cytotoxicity Assay to monitor cytotoxicity in HepG2 cells - 32 hour (AID 1224883); note: nearly all actives have a fitted effect of over 50% in size
Procedure, shortened: as §3

[5] = A CellTox Green Cytotoxicity Assay to monitor cytotoxicity in HEK293 cells - 8 hour (AID 1224884); note: nearly all actives have a fitted effect of over 35% in size
Procedure, shortened: as §2

[6] = qHTS RealTime-Glo MT Cell Viability Assay in HepG2 cells - 16 hour (AID 1224885); note: nearly all actives have a fitted effect of over 50% in size
Procedure, shortened: (§4)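 Cell number in HepG2 cultures estimated from NanoLuc luminescence generated by metabolic reduction of a prosubstrate by living cells. The homogeneous, nonlytic format allowed repeated reads at 0, 8, 16, 24, 32 and 40 h of compound exposure.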

[7] = qHTS RealTime-Glo MT Cell Viability Assay in HEK293 cells - 24 hour (AID 1224886); note: top concentration of the series differs between compounds; nearly all actives have a fitted effect of over 50% in size
Procedure, shortened: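 Homogeneous bioluminescent viability format in HEK293 cells (600 cells/well). Following 5 h at 37 C/5% CO2, 23 nL compound was pintooled; the signal was measured repeatedly during 40 h incubation.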

[8] = qHTS RealTime-Glo MT Cell Viability Assay in HEK293 cells - 8 hour (AID 1224887); note: top concentration of the series differs between compounds; nearly all actives have a fitted effect of over 50% in size
Procedure, shortened: as §1

[9] = A CellTox Green Cytotoxicity Assay to monitor cytotoxicity in HEK293 cells - 16 hour (AID 1224888); note: nearly all actives have a fitted effect of over 35% in size
Procedure, shortened: as §2

[10] = qHTS RealTime-Glo MT Cell Viability Assay in HepG2 cells - 0 hour (AID 1224889); note: nearly all actives have a fitted effect of over 50% in size
Procedure, shortened: as §4

[11] = A CellTox Green Cytotoxicity Assay to monitor cytotoxicity in HepG2 cells - 8 hour (AID 1224890); note: nearly all actives have a fitted effect of over 45% in size
Procedure, shortened: as §3

[12] = qHTS assay to identify small molecule antagonists of the estrogen receptor alpha (ER-alpha) signaling pathway using the BG1 cell line in the presence of 0.1 nM 17-beta-estradiol - cell viability counter screen (AID 1259241); note: nearly all actives have a fitted effect of over 40% in size
Procedure, shortened: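 VM7Luc4E2 cells (endogenous full-length ER-alpha, 4xERE-luciferase), cultured 5 days in charcoal-stripped serum, exposed to compounds with 0.1 nM 17beta-estradiol (final) for 22 hr at 37C. Viability read in same wells as live-cell protease fluorescence after 30 min.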

[13] = qHTS assay to identify small molecule antagonists of the androgen receptor (AR) signaling pathway using the MDA cell line in the presence of 0.5 nM R1881 - cell viability counter screen (AID 1259242); note: nearly all actives have a fitted effect of over 45% in size
Procedure, shortened: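 R1881 at 0.5 nM final stimulated MDA-kb2 cells during 16 hr compound treatment at 37C. Cytotoxicity read: CellTiter-Fluor fluorescence after 30 min.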

[14] = target: Androgen receptor (Homo sapiens) (UniProt P10275); test: qHTS assay to identify small molecule antagonists of the androgen receptor (AR) signaling pathway using the MDA cell line in the presence of 0.5 nM R1881 (AID 1259243); note: nearly all actives have a fitted effect of over 50% in size
Procedure, shortened: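 We exposed MDA-kb2 cells to compounds under 0.5 nM R1881 stimulation for 16 hr at 37C and quantified MMTV-driven luciferase by luminescence.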

[15] = target: Estrogen receptor (Homo sapiens) (UniProt P03372); test: qHTS assay to identify small molecule antagonists of the estrogen receptor alpha (ER-alpha) signaling pathway using the BG1 cell line in the presence of 0.1 nM 17-beta-estradiol (AID 1259244); note: nearly all actives have a fitted effect of over 50% in size
Procedure, shortened: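 VM7Luc4E2; 4xERE-luciferase; 0.1 nM E2 final; 22 h co-incubation, 37C; ONE-Glo luminescence after 30 min at room temperature.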

[16] = qHTS assay to identify small molecule phospholipidosis (PLD) inducers (AID 1259344; active = well fitted curve in the direction sought with a large enough effect; an effect the other way counts as inactive or inconclusive)
Procedure, shortened: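 Quantitative HTS in HepG2: compound plus LipidTOX Red dye for 24 h, paraformaldehyde fixation with Hoechst 33342, widefield high-content imaging; amiodarone as positive and DMSO as negative control.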

[17] = qHTS assay to identify small molecule HDAC inhibitors (AID 1259364);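 note: wild-type HCT-116 cells with endogenous class I/II HDAC activity; top concentration of the series differs between compounds; nearly all actives have a fitted effect of over 45% in size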
Procedure, shortened: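 Relative class I and II HDAC activity is taken from the luminogenic signal in HCT-116 cells, with compound exposure 2 hr and reagent development 30 min at room temperature.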

[18] = qHTS assay to identify small molecule HDAC inhibitors - cell viability counter screen (AID 1259365)
Procedure, shortened: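 Wild-type HCT-116 cells, 1,500/well, cultured overnight, then compound-treated 2 h at 37 C. Viability measured as ATP luminescence with CellTiter-Glo after 30 min at room temperature.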

[19] = qHTS assay to identify small molecule agonists of the sonic hedgehog signaling (Shh) pathway - cell viability counter screen (AID 1259366); note: nearly all actives have a fitted effect of over 50% in size
Procedure, shortened: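 NIH/3T3-derived Gli1-Luc reporter cells, 2,000 per well, received compound after 4 h and were treated about 23 h at 37C. Viability measured in the same wells by CellTiter-Fluor fluorescence after 1 h.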

[20] = qHTS assay to identify small molecule antagonists of the sonic hedgehog signaling (Shh) pathway - cell viability counter screen (AID 1259367); note: nearly all actives have a fitted effect of over 55% in size
Procedure, shortened: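 Seed 3T3 Gli1-Luc cells at 2,000 per well; incubate 4 hr; add compound in DMSO, then conditioned medium; incubate at 37C with 5% CO2; add CellTiter-Fluor after 23 hr; read fluorescence 1 hr later.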
% is set by controls: 0 for no effect and ±100 for the full control effect.

Chain of Estrogen receptor (Homo sapiens) (P03372 whole entry, looked up): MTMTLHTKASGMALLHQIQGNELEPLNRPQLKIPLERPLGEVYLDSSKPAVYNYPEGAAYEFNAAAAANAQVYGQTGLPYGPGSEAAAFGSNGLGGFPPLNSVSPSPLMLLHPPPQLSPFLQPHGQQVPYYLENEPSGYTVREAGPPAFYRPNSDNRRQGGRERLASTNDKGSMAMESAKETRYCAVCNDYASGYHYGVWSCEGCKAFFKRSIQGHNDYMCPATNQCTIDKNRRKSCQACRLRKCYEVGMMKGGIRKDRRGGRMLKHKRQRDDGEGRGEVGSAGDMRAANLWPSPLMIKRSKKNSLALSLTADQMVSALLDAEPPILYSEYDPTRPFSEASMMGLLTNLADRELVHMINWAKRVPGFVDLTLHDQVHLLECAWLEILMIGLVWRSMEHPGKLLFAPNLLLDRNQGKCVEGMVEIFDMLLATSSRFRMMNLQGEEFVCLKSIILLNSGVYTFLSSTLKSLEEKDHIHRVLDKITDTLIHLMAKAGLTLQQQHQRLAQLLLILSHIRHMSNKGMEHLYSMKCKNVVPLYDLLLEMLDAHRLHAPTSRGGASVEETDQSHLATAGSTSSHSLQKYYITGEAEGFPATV
Chain of Androgen receptor (Homo sapiens) (P10275 whole entry, looked up): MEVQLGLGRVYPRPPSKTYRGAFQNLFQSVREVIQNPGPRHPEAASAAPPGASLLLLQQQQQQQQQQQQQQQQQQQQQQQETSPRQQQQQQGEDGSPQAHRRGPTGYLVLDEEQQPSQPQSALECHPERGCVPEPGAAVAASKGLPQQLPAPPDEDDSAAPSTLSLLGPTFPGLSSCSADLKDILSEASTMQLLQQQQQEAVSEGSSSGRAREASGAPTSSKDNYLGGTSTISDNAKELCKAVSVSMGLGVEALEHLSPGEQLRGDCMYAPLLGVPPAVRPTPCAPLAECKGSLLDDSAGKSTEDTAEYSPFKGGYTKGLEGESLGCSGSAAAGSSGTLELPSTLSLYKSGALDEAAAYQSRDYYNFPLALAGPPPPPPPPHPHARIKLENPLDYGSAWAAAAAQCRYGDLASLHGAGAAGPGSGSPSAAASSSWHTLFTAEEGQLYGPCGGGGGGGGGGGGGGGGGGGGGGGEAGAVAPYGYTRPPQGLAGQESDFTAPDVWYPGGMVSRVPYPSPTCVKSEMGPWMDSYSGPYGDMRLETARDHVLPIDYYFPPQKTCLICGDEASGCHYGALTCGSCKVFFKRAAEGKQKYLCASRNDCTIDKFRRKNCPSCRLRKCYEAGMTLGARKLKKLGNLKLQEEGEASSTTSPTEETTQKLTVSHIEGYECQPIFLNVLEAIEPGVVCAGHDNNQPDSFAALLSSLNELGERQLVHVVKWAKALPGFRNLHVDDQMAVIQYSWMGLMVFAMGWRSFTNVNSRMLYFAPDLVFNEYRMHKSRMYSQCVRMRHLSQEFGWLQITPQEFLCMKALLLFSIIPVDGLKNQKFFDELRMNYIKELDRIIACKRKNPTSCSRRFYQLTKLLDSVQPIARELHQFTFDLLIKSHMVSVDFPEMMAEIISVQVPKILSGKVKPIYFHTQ

CCC1=C(C)CN(C(=O)NCCc2ccc(S(=O)(=O)NC(=O)NC3CCC(C)CC3)cc2)C1=O (stereo not drawn)
inactive: Potency [1] | Potency [2] | Potency [3] | Potency [4] | Potency [5] | outcome [6] | Potency [7] | Potency [8] | Potency [9] | Potency [10] | Potency [11] | Potency [12] | Potency [13] | Potency [14] | Potency [15] | Potency [16] | Potency [17] | outcome [18] | Potency [19] | Potency [20]

CCCOC(C)=O
inactive: Potency [1] | Potency [2] | Potency [3] | Potency [4] | Potency [5] | outcome [6] | Potency [7] | Potency [8] | Potency [9] | Potency [10] | Potency [11] | Potency [12] | Potency [13] | Potency [14] | Potency [15] | Potency [17] | outcome [18] | Potency [19] | Potency [20]

N#C[C@@H]1CC(F)(F)CN1C(=O)CNC1CC2CCC(C1)N2c1ncccn1 (stereo partly drawn)
inactive: Potency [1] | Potency [2] | Potency [3] | Potency [4] | Potency [5] | outcome [6] | Potency [7] | Potency [8] | Potency [9] | Potency [10] | Potency [11] | Potency [12] | Potency [13] | Potency [14] | Potency [15] | Potency [17] | outcome [18] | Potency [20]

C/C(=C\C(C)CC(C)CC(C)C)C1CC(=O)OC1=O (stereo not drawn)
inactive: Potency [1] | Potency [2] | Potency [3] | Potency [4] | Potency [5] | outcome [6] | Potency [7] | Potency [8] | Potency [9] | Potency [10] | Potency [11] | Potency [12] | Potency [13] | Potency [15] | Potency [17] | outcome [18] | Potency [19]

NC(=O)c1cc[n+](CC2=C(C(=O)[O-])N3C(=O)[C@@H](NC(=O)Cc4cccs4)[C@H]3SC2)cc1
inactive: Potency [1] | Potency [2] | Potency [3] | Potency [4] | Potency [5] | outcome [6] | Potency [7] | Potency [8] | Potency [9] | Potency [10] | Potency [11] | Potency [12] | Potency [13] | Potency [15] | Potency [16] | Potency [17] | outcome [18] | Potency [19]

CCOCCn1c(N2CCCN(C)CC2)nc2ccccc21
inactive: Potency [1] | Potency [2] | Potency [3] | Potency [4] | Potency [5] | outcome [6] | Potency [7] | Potency [8] | Potency [9] | Potency [10] | Potency [11] | Potency [12] | Potency [13] | Potency [14] | Potency [16] | Potency [17] | outcome [18] | Potency [20]

O=C(O)c1cc(C(=O)O)c(C(=O)O)cc1C(=O)O
inactive: Potency [1] | Potency [2] | Potency [3] | Potency [4] | Potency [5] | outcome [6] | Potency [7] | Potency [8] | Potency [9] | Potency [10] | Potency [11] | Potency [12] | Potency [13] | Potency [14] | Potency [15] | Potency [17] | outcome [18] | Potency [19] | Potency [20]

Cc1ccc2c(Cl)cc(Cl)c(O)c2n1
inactive: Potency [1] | Potency [2] | Potency [3] | Potency [4] | Potency [5] | outcome [6] | Potency [7] | Potency [8] | Potency [9] | Potency [10] | Potency [11] | Potency [12] | Potency [13] | Potency [14] | Potency [15] | PLD induction [16] 0.648% [at 1.53 µM] | Potency [17] | outcome [18] | Potency [19] | Potency [20]

OCCCO
inactive: Potency [1] | Potency [2] | Potency [3] | Potency [4] | Potency [5] | outcome [6] | Potency [7] | Potency [8] | Potency [9] | Potency [10] | Potency [11] | Potency [12] | Potency [13] | Potency [14] | Potency [15] | Potency [17] | outcome [18] | Potency [19] | Potency [20]

CC(COc1ccccc1)NC(C)C(O)c1ccc(O)cc1 (stereo not drawn)
inactive: Potency [1] | Potency [2] | Potency [3] | Potency [4] | Potency [5] | outcome [6] | Potency [7] | Potency [8] | Potency [9] | Potency [10] | Potency [11] | Potency [12] | Potency [13] | Potency [15] | Potency [16] | Potency [17] | outcome [18] | Potency [19] | Potency [20]

O=c1[nH][nH]c2ccccc12
inactive: Potency [1] | Potency [2] | Potency [3] | Potency [4] | Potency [5] | outcome [6] | Potency [7] | Potency [8] | Potency [9] | Potency [10] | Potency [11] | Potency [12] | Potency [13] | Potency [14] | Potency [17] | outcome [18]

CC(C)(C)c1cc(C=O)cc(C(C)(C)C)c1O
inactive: Potency [1] | Potency [2] | Potency [3] | Potency [4] | Potency [5] | outcome [6] | Potency [7] | Potency [8] | Potency [9] | Potency [10] | Potency [11] | Potency [12] | Potency [13] | Potency [15] | Potency [17] | outcome [18] | Potency [19]

Cc1nc(C)c(C)nc1C
inactive: Potency [1] | Potency [2] | Potency [3] | Potency [4] | Potency [5] | outcome [6] | Potency [7] | Potency [8] | Potency [9] | Potency [10] | Potency [11] | Potency [12] | Potency [13] | Potency [14] | Potency [15] | Potency [17] | outcome [18] | Potency [20]

CCCc1ccc(OC)cc1
inactive: Potency [1] | Potency [2] | Potency [3] | Potency [4] | Potency [5] | outcome [6] | Potency [7] | Potency [8] | Potency [9] | Potency [10] | Potency [11] | Potency [12] | Potency [13] | Potency [14] | Potency [15] | Potency [17] | Potency [19]

O=C(O)CCc1nc2ccccc2[nH]1
inactive: Potency [1] | Potency [2] | Potency [3] | Potency [4] | Potency [5] | outcome [6] | Potency [7] | Potency [8] | Potency [9] | Potency [10] | Potency [11] | Potency [12] | Potency [13] | Potency [15] | Potency [16] | Potency [17] | Potency [19] | Potency [20]
